The campaign covered roughly 370,000 compounds. About 3,300 (0.89%) were called active.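 The calls were made as follows: active = activation above the mean of all tested compounds plus 3 SD, computed per campaign excluding outliers beyond control limits (cut at about 13% in these data); inactive = the rest.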 The list comes from a sample in which actives are over-represented; it also holds similar structures and randomly drawn compounds.
The molecules below were run against Kallikrein-7 (Homo sapiens) (UniProt P49862) (assay: proKLK7 zymogen activators, primary screen, biochemical, fluorescence intensity (AID 652039)). Details: purified proKLK7, EDANS-DABCYL substrate fluorescence; at 7 µM; hits give high values.
Chain of Kallikrein-7 (Homo sapiens) (P49862 whole entry, looked up): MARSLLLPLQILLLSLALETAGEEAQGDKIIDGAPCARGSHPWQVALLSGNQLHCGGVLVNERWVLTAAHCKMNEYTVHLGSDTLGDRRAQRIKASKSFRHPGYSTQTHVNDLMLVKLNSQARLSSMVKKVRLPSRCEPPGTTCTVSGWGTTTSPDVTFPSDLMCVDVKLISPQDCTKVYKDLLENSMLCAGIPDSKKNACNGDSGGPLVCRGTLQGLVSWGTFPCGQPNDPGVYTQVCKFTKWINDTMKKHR
`COc1cccc(-c2nc3ccc(N4CCN(C)CC4)cc3[nH]2)c1` was tested, and the activation was 68.7% (active). In the case of `CCOC(=O)c1c(N)n(CCN2CCOCC2)c2nc3ccccc3nc12`, the activation is reported as 27.2% (active). `COc1cc(Cn2c(N)c(C(=O)NCc3ccco3)c3nc4ccccc4nc32)cc(OC)c1OC` was tested, and the activation was -1.84% (inactive). `c1ccc(CCN2CCC3(CC2)OCCO3)cc1` was tested, and the activation was 0.24% (inactive). In the case of `Cc1nc2ccc(N3CCN(C)CC3)cc2nc1C`, the activation is reported as 83.6% (active). With `CCOc1ccc(-c2cc(C)[n+](CCN(CC)CC)c(-c3ccc(OCC)cc3)c2)cc1` the activation was 44.7% (active). In the case of `c1ccc2sc(C3CCCNC3)nc2c1` (stereo not given), the activation is reported as 0.61% (inactive). With `COc1ccc(C(=O)CC2C(=O)N(C)C(=O)N(C)C2=O)cc1` the activation was -0.07% (inactive). `COP(=O)(Sc1ccccc1)C(Cc1ccccc1)NC(=O)OCc1ccccc1` (stereo not given) was tested, and the activation was 0.08% (inactive). In the case of `CS(=O)(=O)N1CCC2CCNC2C1` (stereo not given), the activation is reported as -0.49% (inactive). With `Brc1ccc2c(c1)CNCc1cnnn1-2` the activation was 0.31% (inactive). For `COc1ccc(-c2nn(CCC#N)cc2C(=O)O)cc1`, the activation was -0.57% (inactive). In the case of `Cc1ccccc1CCC[C@@H](CC1CCCCC1)CN(C)C(=O)Oc1ccccc1`, the activation is reported as 0.38% (inactive). With `CCN(CC)C(=O)[C@@H]1C=C2c3cccc4[nH]c(Br)c(c34)C[C@H]2N(C)C1` the activation was -1.09% (inactive). `Cc1cc(OCc2cc(C(=O)O)oc2C)c2c3c(c(=O)oc2c1)CCCC3` was tested, and the activation was 9.69% (inactive). For `C[C@H]1CN([C@@H](C)CO)C(=O)CCCn2nncc2CO[C@H]1CN(C)C(=O)Oc1ccccc1`, the activation was -0.02% (inactive). `Cc1cc(N2CCNC[C@@H]2C)ccc1N1CC[C@H](O)C1` was tested, and the activation was 1.32% (inactive). In the case of `Clc1ccc([C@@H]2CC3CCC2N3)cn1` (stereo not given in full), the activation is reported as 0.62% (inactive). For `O=C(OCCN1CCOCC1)C1(c2ccccc2)CCCC1`, the activation was 0.22% (inactive). In the case of `COC(=O)COc1cc(C)cc2oc(=O)c3c(c12)CCCC3`, the activation is reported as 14.7% (active). With `COc1cc(OC)cc(C(=O)NCCN2CCC3(CC2)C(=O)NCN3c2ccccc2)c1` the activation was 0.06% (inactive). With `COc1ccc2c(c1)[C@@]13CCCCC1[C@@H](C2)NCC3` (stereo not given in full) the activation was 0.08% (inactive). `O=S(=O)(c1ccccc1)N1CCC2CCNC2C1` (stereo not given) was tested, and the activation was -0.08% (inactive). For `COc1ccccc1C1=NCc2nnc(CSC)n2-c2ccc(Cl)cc21`, the activation was -0.06% (inactive). With `CCC(C)NC1(c2ccccc2)CCCCC1` (stereo not given) the activation was 0.13% (inactive).

Reference: PubChem BioAssay AID652039 (The Scripps Research Institute Molecular Screening Center, 2013)
